Measured values reported in PubChem BioAssay AID687001 (Broad Institute, 2013).
Entries with a potency or affinity are not part of this list.

Target: Protein S100-A4 (Homo sapiens) (UniProt P26447)
Experiment: human S100A4 peptide interaction inhibition curves – biochemical, fluorescence polarization, cherry-picked hits, dose response (AID 687001);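 also: 0% = DMSO neutral control wells and -100% = TFP positive control wells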
Conditions: FP, S100A4/TAMRA-myosin IIA peptide binding; series mostly up to 11 µM; activity change, negative = inhibition: at the top concentration;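 active = signal-lowering compounds whose fitted half-maximal concentration is at or below twice the top tested dose in every run; inconclusive = runs disagree, flat 30 to 70% inhibition, or poor curve fit; inactive = the rest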

Protein S100-A4 (Homo sapiens), sequence (P26447 whole entry, looked up): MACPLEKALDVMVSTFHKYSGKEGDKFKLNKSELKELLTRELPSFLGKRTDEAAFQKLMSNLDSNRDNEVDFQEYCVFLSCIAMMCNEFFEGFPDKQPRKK

Activity change, negative = inhibition, inactive:
CCCNC(=O)c1ccc2c(c1)nc(C)n2-c1cccc(C)c1 7.13%, COc1ccccc1NC(=S)NC(=O)Cc1ccccc1 -2.14%, COc1ccccc1-c1ccc2c(c1)O[C@H](CN(C)C(C)=O)[C@@H](C)CN([C@@H](C)CO)S2(=O)=O 0.172%, Cc1c(C(=O)OCC(=O)N(C)CC(=O)Nc2ccc(F)cc2)oc2ccccc12 5.97%, COc1ccc(CN(C)C[C@@H]2Oc3ccc(NC(=O)Cc4ccccc4)cc3CC(=O)N([C@@H](C)CO)C[C@H]2C)cc1 7.7%, O=C(C[C@H]1CC[C@@H]2[C@H](COC[C@@H](O)CN2C(=O)Cc2ccccc2)O1)NC1CCCC1 17.1% [at 10 µM], O=C(Nc1ccc(Cl)cc1)N[C@H]1CC[C@H](CCNC(=O)c2ccccc2F)O[C@@H]1CO 8.02%, CC(=O)N1CCCCN2[C@H](CO)[C@H](c3ccc(C#Cc4ccccc4F)cc3)[C@@H]2C1 1.29%, CN(C)CCCNC(=O)C[C@@H]1CC[C@H]2[C@@H](COC[C@@H](O)CN2Cc2ccc(Cl)c(Cl)c2)O1 6.42%, O=S(=O)(Nc1ccc(N2CCCCC2)cc1)c1ccc(F)cc1 8.2%, O=C1NC(Cc2ccc(Cl)cc2)COCc2cnnn2CCC1c1ccccc1 (centres undefined) 0.418%, Cc1ccc(S(=O)(=O)Nc2ccc3c(c2)nc(CCN2CCN(c4ccccn4)CC2)n3C)cc1 1.65%, C[C@H](CO)N1C[C@H](C)[C@@H](CN(C)Cc2cccc(F)c2)Oc2ncc(C#C[C@@H](C)O)cc2C1=O 1.72% [at 10 µM], C[C@H](CO)N1C[C@H](C)[C@@H](CN(C)Cc2ccc(C(=O)Nc3ccccc3N)cc2)Oc2c(NC(=O)C3CCCCC3)cccc2C1=O 12.5%, CC(C)CN1CCC(=O)N([C@H](COc2ccccc2)c2ccccc2)CC1 1.29%, CCCNC(=O)[C@@H]1[C@@H](CO)[C@@H]2Cn3c(cccc3=O)[C@H]1N2CCC(F)(F)F -3.13%, COc1ccc(CN(C)C[C@H]2Oc3c(NC(=O)NC(C)C)cccc3C(=O)N([C@H](C)CO)C[C@H]2C)cc1 -3.85%, Cc1ccc(C(=O)N2CCCC(CCC(=O)N3CCN(c4ccccn4)CC3)C2)cc1 (centres undefined) 3.63%, CSc1cccc(NS(=O)(=O)c2ccc(-c3coc(C)n3)cc2)c1 1.05%, CCCCN(CC(=O)NC1CCCC1)C(=O)C(=O)Nc1ccc2c(c1)OCCO2 2.24%, O=C(c1ccc2c(c1)OCO2)N1CC(=O)N2[C@@H](CO)[C@H](c3ccc(C#Cc4ccccc4)cc3)[C@@H]2C1 11.1%, O=C(NCCS(=O)(=O)NCCCc1ccccc1)c1ccccc1 -9.83%, Cc1ccc(NC(=O)CSc2ccc(-c3cccnc3)nn2)cc1 2.04%, CCNC(=O)[C@H]1N[C@H]2c3ccc(-c4cccc(C(=O)N(C)C)c4)c(=O)n3C[C@H]2[C@@H]1CO -4.56%, Cc1cc2nnc(SCC(=O)NCC(c3ccccc3)N(C)C)n2c2ccccc12 (centres undefined) -5.05%, Cn1c(CC(=O)NNC(=O)c2ccc(F)cc2F)nc2ccccc21 -2.58%, CCn1c(SCC(=O)O)nnc1-c1ccc2[nH]c(C)c(C)c2c1 -3.04%, COc1ccc(-c2cc(C(=O)NCc3ccco3)c3ccccc3n2)c(OC)c1 4.31%, Cc1csc(=O)n1CC(=O)OCc1nnc(-c2ccc(Cl)cc2)o1 20.9%, Cc1ccc(CNc2cnccn2)s1 1.38%, CCC1(c2ccc(F)cc2)NC(=O)N(CC(=O)N2CCc3ccccc3C2)C1=O (centres undefined) 1.7%, Cc1ccc(F)cc1NC(=O)CN1C(=O)NC(C)(c2ccc3c(c2)OCCO3)C1=O (centres undefined) -2.06%, CN(C)CC/C=C1/c2ccccc2COc2ccc(CC(=O)O)cc21 -4.99%, O=S(=O)(NCCN1CCOCC1)c1ccc(-c2ccc(S(=O)(=O)NCCN3CCOCC3)cc2)cc1 -2.5%, O=C(O)c1cccc(C(=O)O)c1S(=O)Cc1ccccc1 (centres undefined) -2.41%, Cc1ccc(S(=O)(=O)NCCC(=O)NCc2ccccn2)cc1 2.35%, O=C(C[C@H]1CC[C@H](NC(=O)Nc2ccccc2F)[C@@H](CO)O1)NCc1ccc(-c2ccccc2)cc1 0.931%, Cc1cnc(CN(C)C(=O)C2CCC(=O)N(CCc3ccccc3)C2)[nH]1 (centres undefined) -4.36%, COC(=O)c1c(NC(=O)CCN2CCOCC2)sc2c1CCCC2 -2.61%
